In PubChem BioAssay (NCATS) one finds Potency, activity and activity change, negative = inhibition data, which are given here for 24 molecules.

Inconclusive results are not listed. The source made the active and inactive calls. Calls come from the whole dose curve; as a rule, active = well fitted curve in the direction sought with a large enough effect; inconclusive = small, poorly fitted or top-dose-only effect, or another doubt; inactive = no such curve, though single readings can be large; an effect the other way counts as inactive or inconclusive.

A short description of experiment [1]: Primary qHTS for inhibitors of nuclear receptor binding SET domain protein 2 (NSD2) in an RCH-ACV wild type WT cells (2C) (AID 1645877). Note: nearly all actives have a fitted effect of over 70% in size. Note: potency is the fitted concentration of half-maximal effect.
The target in experiment [2] is Phospholipid hydroperoxide glutathione peroxidase GPX4 (Homo sapiens) (UniProt P36969). Nature of the experiment: Primary qHTS Assay for Inhibitors of Recombinant Selenoprotein Glutathione Peroxidase 4 (GPX4) (AID 1845192). For activity change, negative = inhibition: % is set by controls: 0 for no effect and ±100 for the full control effect. Note: nearly all actives have a fitted effect of over 65% in size. Note: potency is the fitted concentration of half-maximal effect. The essentials: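 NADPH consumption, followed by fluorescence at 340/450 nm between 0 and 15 min, reports GPX4 activity via coupled glutathione reductase (100 nM). Enzyme 200 nM was pre-exposed to compound 30 min; 0.5 mM cumene hydroperoxide and 1 mM GSH served as substrates.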
Chain of Phospholipid hydroperoxide glutathione peroxidase GPX4 (Homo sapiens) (P36969 whole entry, looked up): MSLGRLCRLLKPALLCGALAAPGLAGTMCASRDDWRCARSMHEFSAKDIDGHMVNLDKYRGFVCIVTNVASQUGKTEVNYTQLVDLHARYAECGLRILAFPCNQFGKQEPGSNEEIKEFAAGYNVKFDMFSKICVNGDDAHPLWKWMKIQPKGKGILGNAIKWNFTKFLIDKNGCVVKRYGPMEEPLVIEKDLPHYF

Experiment [3] addresses Luciferin 4-monooxygenase (Photinus pyralis) (UniProt P08659). Nature of the experiment: Primary firefly luciferase (FLuc) qHTS assay for identification of artifact compounds. (AID 1845220).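 For activity change, negative = inhibition: plate controls were DMSO vehicle for no effect and no enzyme for full effect.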 Note: nearly all actives have a fitted effect of over 60% in size. The essentials:
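Cell-free, 1536-well qHTS. Buffer pH 7.6 with 0.01% Tween-20 and 0.05% BSA; 10 uM D-luciferin, 10 uM ATP; 10 nM P. pyralis luciferase; luminescence after 5 min.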

The subject of experiment [4] is Nanoluciferase (engineered Oplophorus gracilirostris luciferase). Nature of the experiment: Primary Nanoluciferase (NLuc) qHTS assay for identification of artifact compounds. (AID 1845222).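 Note: 0% = DMSO and -100% = no enzyme.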 The essentials:
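Compounds are pinned into diluted (1:55) conditioned medium of NLuc-expressing S16 cells and held 15 min at room temperature protected from light. Nano-Glo substrate follows, and luminescence is read 5 min later.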

The nature of experiment [5]: Primary fluorescence-based thiol-reactive (MSTI) qHTS assay for identification of artifact compounds. (AID 1845221). Note: nearly all actives have a fitted effect of over 65% in size. Note: potency is the fitted concentration of half-maximal effect. The essentials: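 Thiol-reactive compounds detected by quenching of 4 uM MSTI fluorescence (525/598 nm) after 1 h room-temperature dark incubation in PBS pH 7.4, 2% DMSO. qHTS titration; percent inhibition Hill-fitted against Acetyl-MSTI/MSTI controls.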

Experiment [6] in a line: Primary redox qHTS assay for identification of artifact compounds. (AID 1845223).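 Note: 0% = DMSO and 100% = reference compound.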 The method in brief:
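Amplex Red (25 uM) and HRP (250 mU/mL) in HBSS, with compounds for 15 min, then 250 uM DTT for 30 min, room temperature, dark. Fluorescence 525/598 nm read; normalized to DMSO and 10 uM DA3003; Hill fit.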

In experiment [7] the target is Catechol O-methyltransferase (Homo sapiens) (UniProt P21964). Nature of the experiment: Confirmatory Screen for Target Class Profiling of Small Molecule Inhibitors of Methyltransferases (AID 1745852). For activity change, negative = inhibition: % is set by controls: 0 for no effect and ±100 for the full control effect. Conditions: MTase-Glo luminescence, SAH detection, recombinant enzyme; measured here: COMT max response; stronger effect = lower value.
Chain of Catechol O-methyltransferase (Homo sapiens) (P21964 whole entry, looked up): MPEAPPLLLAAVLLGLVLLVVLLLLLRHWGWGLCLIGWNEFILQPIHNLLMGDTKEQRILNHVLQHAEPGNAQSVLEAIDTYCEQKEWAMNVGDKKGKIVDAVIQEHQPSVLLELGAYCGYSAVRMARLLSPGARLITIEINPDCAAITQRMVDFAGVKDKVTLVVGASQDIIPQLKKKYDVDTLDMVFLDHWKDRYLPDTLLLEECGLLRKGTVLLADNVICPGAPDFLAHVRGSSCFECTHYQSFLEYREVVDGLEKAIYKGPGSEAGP
Experiment [8] addresses Guanidinoacetate N-methyltransferase (Homo sapiens) (UniProt Q14353). The description is as above. Conditions: activity change, negative = inhibition: at 57.3 µM (top of the series) unless noted.
Experiment [9] deals with Nicotinamide N-methyltransferase (Homo sapiens) (UniProt P40261). The experiment is described as above. The settings on record: MTase-Glo luminescence, SAH detection, recombinant enzyme; measured here: NNMT max response; stronger effect = lower value.
Chain of Nicotinamide N-methyltransferase (Homo sapiens) (P40261 whole entry, looked up): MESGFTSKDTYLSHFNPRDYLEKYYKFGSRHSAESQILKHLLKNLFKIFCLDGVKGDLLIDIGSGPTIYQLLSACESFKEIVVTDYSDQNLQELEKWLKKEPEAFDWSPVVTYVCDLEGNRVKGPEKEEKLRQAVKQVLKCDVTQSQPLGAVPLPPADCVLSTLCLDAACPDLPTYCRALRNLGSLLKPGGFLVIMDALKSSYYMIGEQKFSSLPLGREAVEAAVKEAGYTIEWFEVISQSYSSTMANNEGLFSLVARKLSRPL
In experiment [10] the target is Phenylethanolamine N-methyltransferase (Homo sapiens) (UniProt P11086). The experiment is described as above. The settings on record: MTase-Glo luminescence, SAH detection, recombinant enzyme; measured here: PNMT max response; stronger effect = lower value.
Chain of Phenylethanolamine N-methyltransferase (Homo sapiens) (P11086 whole entry, looked up): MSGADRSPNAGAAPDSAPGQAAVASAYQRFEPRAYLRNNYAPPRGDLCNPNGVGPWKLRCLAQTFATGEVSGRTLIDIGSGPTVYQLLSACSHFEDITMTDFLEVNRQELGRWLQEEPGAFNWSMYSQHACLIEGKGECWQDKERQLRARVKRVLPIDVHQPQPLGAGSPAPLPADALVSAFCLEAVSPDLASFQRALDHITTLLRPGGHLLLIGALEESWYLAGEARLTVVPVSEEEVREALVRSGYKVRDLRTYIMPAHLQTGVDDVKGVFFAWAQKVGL
The target in experiment [11] is Glutathione peroxidase 1 (Homo sapiens) (UniProt P07203). In words: Primary qHTS Assay for Inhibitors of Recombinant Selenoprotein Glutathione Peroxidase 1 (GPX1) (AID 1845191). Note: nearly all actives have a fitted effect of over 65% in size. The method in brief:
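10 nM GPX1 + cpd, 30 min RT; start w/ 1 mM GSH, 0.5 mM cumene hydroperoxide, 0.5 mM NADPH, 100 nM GR, 0.01% BSA; buffer 50 mM Tris-HCl pH 7.5, 2 mM EDTA, 150 mM NaCl; Fl 340/450, 0 & 15 min.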

Chain of Glutathione peroxidase 1 (Homo sapiens) (P07203 whole entry, looked up): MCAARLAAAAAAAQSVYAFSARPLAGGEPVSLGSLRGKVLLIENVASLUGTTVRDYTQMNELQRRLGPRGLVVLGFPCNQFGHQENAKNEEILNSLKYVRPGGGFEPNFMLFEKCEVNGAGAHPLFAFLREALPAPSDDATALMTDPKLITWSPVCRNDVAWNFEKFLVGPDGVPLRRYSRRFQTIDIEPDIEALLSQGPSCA

Regarding `CCc1cnn2c(NCc3ccc[n+]([O-])c3)cc(N3CCCCC3CCO)nc12` (stereo not given), the Potency in experiment [1] was 9.2 nM (active). The Potency result in experiment [2], in experiment [3] and in experiment [4] was “inactive” throughout.

Regarding `COc1ccc(C[C@H](N)C(=O)N[C@@H]2[C@H](O)[C@H](n3cnc4c(N(C)C)ncnc43)O[C@@H]2CO)cc1`, in [1], the Potency was 205 nM (active). The Potency result in [2], in [3], in experiment [5], in [4] and in experiment [6] was “inactive” each time.

With `Cc1cc(C)nc(NS(=O)(=O)c2ccc(NC(=S)NC(=O)COc3ccc(Br)cc3Cl)cc2)n1`, the Potency result in experiment [1], in [2], in [3], in experiment [5], in [4] and in experiment [6] was “inactive” in each case.

As to `Cc1ccc(NC(=O)c2ccc(CN3CC[C@H](N(C)C)C3)c(C(F)(F)F)c2)cc1Nc1nccc(-c2cncnc2)n1`, the Potency in experiment [1] is 7230 nM (active). The Potency result in experiment [2], in experiment [3], in experiment [5], in experiment [4] and in experiment [6] was “inactive” throughout.

`CC(=O)SCC(=O)c1ccc(NS(=O)(=O)c2ccc(OCCCN(C)C)cc2)nc1`: the Potency in [1] is 1150 nM (active). The Potency result in [2], in experiment [3], in experiment [4] and in experiment [6] was “inactive” throughout.

As for `Cc1c(CN2CCN(C(=O)C(C)O)CC2)sc2c(N3CCOCC3)nc(-c3cnc(N)nc3)nc12` (stereo not given), the Potency in [1] is 45.9 nM (active). In addition, the Potency entry in experiment [2], in experiment [3], in experiment [5], in experiment [4] and in experiment [6] was “inactive” throughout.

For `COc1cc(C2c3cc4c(c(O)c3CC(CO)C2C(=O)O)OCO4)cc(OC)c1O` (stereo not given), the Potency was 2000 nM (active) in [1] and 10300 nM (active) in [5]. Also, the Potency entry in experiment [2], in experiment [3], in [4] and in experiment [6] was “inactive” throughout.

In the case of `CC(C)Oc1ccc(C(=O)NC(CNC(=O)CN(C)C)Cc2ccc(-c3cn4cccc(C(C)O)c4n3)cc2)cc1Cl` (stereo not given), the Potency in experiment [1] is 64.9 nM (active). Also, the Potency entry in experiment [2], in experiment [3], in experiment [5], in experiment [4] and in experiment [6] was “inactive” each time.

With `C[C@@H]1C(=O)O[C@H]2[C@@H](O)C34[C@H]5C[C@@H](C(C)(C)C)C36[C@@H](OC(=O)[C@@H]6O)O[C@@]4(C(=O)O5)[C@@]12O` (stereo not given in full), the Potency entry in experiment [1], in [2], in [3], in experiment [5], in [4] and in experiment [6] was “inactive” throughout.

Turning to `C[C@@H]1COCCN1c1cc(C2(S(C)(=O)=O)CC2)nc(-c2cccc3[nH]ccc23)n1`, the results for the Potency in experiment [1] and in experiment [2] were 459 nM (active) and 18000 nM (active), respectively. Besides, the Potency result in experiment [3], in [5], in experiment [4] and in [6] was “inactive” in each case.

As to `COc1ccc(CNC(=O)c2cc(-c3cncc(C)c3)ncc2-c2nccs2)nc1OC`, the Potency entry in experiment [1], in experiment [2], in experiment [3], in experiment [5], in experiment [4] and in [6] was “inactive” throughout.

In the case of `COc1ccc(CNC(=O)c2sc3nc(C)cc(C)c3c2N)cc1`, the Potency entry in experiment [1], in experiment [2], in experiment [3], in experiment [5], in experiment [4] and in experiment [6] was “inactive” throughout.

Take `O=C(O)Cc1ccc2oc(-c3ccc(NC(=O)/C=C/c4ccc(Br)cc4)c(F)c3)nc2c1`: the Potency result in experiment [1], in experiment [2], in experiment [3], in [5], in experiment [4] and in [6] was “inactive” throughout.

On to `Cc1ccc(C(=O)N(CCCN)C(c2nc3cc(Cl)ccc3c(=O)n2Cc2ccccc2)C(C)C)cc1` (stereo not given), for which the Potency in [1] was 7.3 nM (active). Moreover, the Potency result in experiment [2], in [3], in experiment [4] and in [6] was “inactive” throughout.

Take `CC(=O)OC1C(=O)C2(C)C(O)CC3OCC3(OC(C)=O)C2C(OC(=O)c2ccccc2)C2(O)CC(OC(=O)C(O)C(NC(=O)c3ccccc3)c3ccccc3)C(C)=C1C2(C)C` (stereo not given): the Potency in [1] was 6.5 nM (active). Moreover, the Potency entry in [2], in experiment [3], in experiment [5], in experiment [4] and in [6] was “inactive” throughout.

On to `CC(Oc1ccc2[nH]nc(/C=C/c3cnn(CCO)c3)c2c1)c1c(Cl)cncc1Cl` (stereo not given), for which the Potency in experiment [1] is 103 nM (active). Besides, the Potency entry in experiment [2], in experiment [3] and in experiment [4] was “inactive” each time.

Consider `NC(=O)Nc1cc(-c2cccc(F)c2)sc1C(=O)NC1CCCNC1` (stereo not given), for which the Potency in [1] is 81.7 nM (active). For the same molecule, the Potency entry in experiment [2], in [3], in experiment [5], in experiment [4] and in [6] was “inactive” throughout.

Turning to `NC(=O)c1cccc2cn(-c3ccc(C4CCCNC4)cc3)nc12` (stereo not given), the Potency was 2050 nM (active) in experiment [1] and 20200 nM (active) in [2]. Also, the Potency entry in [3], in [5], in [4] and in [6] was “inactive” each time.

On to `CC(NC(=O)CCc1nc2ccccc2c(=O)[nH]1)c1ccccc1` (stereo not given), for which the Potency entry in experiment [1], in experiment [2], in experiment [3], in [5], in experiment [4] and in experiment [6] was “inactive” each time.

Turning to `C=C1C(=O)OC2CC3(C)C(CC12)C(C)=CC(O)C3OC(C)=O` (stereo not given), the activity in experiment [7] was -65.4%; in experiment [9], 1.24%; in experiment [10], -2.5%. In addition, the activity change, negative = inhibition in experiment [8] came out at 0%. The Potency result in [11], in experiment [2], in experiment [3], in [4] and in experiment [6] was “inactive” each time. For the same molecule, the Potency in experiment [5] is 5850 nM (active).

With `CCC1=CC2CN(C1)Cc1c([nH]c3ccccc13)[C@@](C(=O)OC)(c1cc3c(cc1OC)N(C)[C@H]1[C@@](O)(C(=O)OC)[C@H](OC(C)=O)[C@]4(CC)C=CCN5CC[C@]31[C@@H]54)C2` (stereo not given in full), the Potency in experiment [1] was 31.7 nM (active). Besides, the Potency result in [3] and in experiment [4] was “inactive” each time.

As to `Cc1ccc(S(=O)(=O)Cc2nc(-c3ccc(C(=O)NCc4cccnc4)cc3)oc2C)cc1`, the Potency in [1] is 18.6 nM (active). Further, the Potency result in experiment [3], in [5], in experiment [4] and in [6] was “inactive” throughout.

For the molecule `C/C=C/c1ccc2c(c1)[C@@H](C)[C@H](c1ccc(O)cc1)O2`, the figures for the activity in experiment [7], in experiment [9] and in experiment [10] were -8.28%, -59.1% and 0.8%, respectively. Moreover, the activity change, negative = inhibition in [8] is 0.447%. Further, the Potency result in [11], in experiment [2], in experiment [5], in experiment [4] and in [6] was “inactive” each time.

As to `C=C(F)c1sc(CNCCCNc2cc(=O)c3ccccc3[nH]2)c(C)c1Br`, the activity in experiment [7] was -1.13%; in experiment [9], -33.7%; in [10] it was -2.47%. Further, in experiment [8], the activity change, negative = inhibition is -1.39%. In addition, the Potency result in experiment [11], in experiment [2], in experiment [3], in experiment [5], in [4] and in [6] was “inactive” in each case.
